Inconclusive results are not listed. Active and inactive are the calls of the source. Unless noted, the call rests on the fitted dose curve; in most records, active means well fitted curve in the direction sought with a large enough effect in the repeat runs; inconclusive means weak or mixed curves; inactive means no such curve, though single readings can be large; an effect the other way counts as inactive or inconclusive.
How the values were obtained:
[1] = qHTS assay to identify small molecule agonists of the estrogen receptor alpha (ER-alpha) signaling pathway in the presence of an antagonist - cell viability counter screen (AID 1259386);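 further: cells exposed to compounds for 22 h at 37 °C before the viability read; nearly all actives have a fitted effect of over 30% in size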; further: potency means the concentration at half of the fitted maximal effect; on activity change, negative = cytotoxicity: series mostly up to about 92 µM
Summary of the method: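 Using estrogen-depleted VM7Luc4E2 cells, the 15-concentration compound series was applied together with 10.0nM ICI-182,780 and incubated 22hr at 37C/5% CO2. Cell viability was then scored by CellTiter-Fluor.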

[2] = target: Progesterone receptor (Homo sapiens) (UniProt P06401); test: qHTS assay to identify small molecule antagonists of the progesterone receptor (PR) signaling pathway (AID 1346795; active means well fitted inhibition curve with a large enough effect in the signal ratio in the repeat runs, not every such curve was filed as active; the % refers to the signal ratio; further: potency means the concentration at half of the fitted maximal effect)
Progesterone receptor (Homo sapiens), sequence (P06401 whole entry, looked up): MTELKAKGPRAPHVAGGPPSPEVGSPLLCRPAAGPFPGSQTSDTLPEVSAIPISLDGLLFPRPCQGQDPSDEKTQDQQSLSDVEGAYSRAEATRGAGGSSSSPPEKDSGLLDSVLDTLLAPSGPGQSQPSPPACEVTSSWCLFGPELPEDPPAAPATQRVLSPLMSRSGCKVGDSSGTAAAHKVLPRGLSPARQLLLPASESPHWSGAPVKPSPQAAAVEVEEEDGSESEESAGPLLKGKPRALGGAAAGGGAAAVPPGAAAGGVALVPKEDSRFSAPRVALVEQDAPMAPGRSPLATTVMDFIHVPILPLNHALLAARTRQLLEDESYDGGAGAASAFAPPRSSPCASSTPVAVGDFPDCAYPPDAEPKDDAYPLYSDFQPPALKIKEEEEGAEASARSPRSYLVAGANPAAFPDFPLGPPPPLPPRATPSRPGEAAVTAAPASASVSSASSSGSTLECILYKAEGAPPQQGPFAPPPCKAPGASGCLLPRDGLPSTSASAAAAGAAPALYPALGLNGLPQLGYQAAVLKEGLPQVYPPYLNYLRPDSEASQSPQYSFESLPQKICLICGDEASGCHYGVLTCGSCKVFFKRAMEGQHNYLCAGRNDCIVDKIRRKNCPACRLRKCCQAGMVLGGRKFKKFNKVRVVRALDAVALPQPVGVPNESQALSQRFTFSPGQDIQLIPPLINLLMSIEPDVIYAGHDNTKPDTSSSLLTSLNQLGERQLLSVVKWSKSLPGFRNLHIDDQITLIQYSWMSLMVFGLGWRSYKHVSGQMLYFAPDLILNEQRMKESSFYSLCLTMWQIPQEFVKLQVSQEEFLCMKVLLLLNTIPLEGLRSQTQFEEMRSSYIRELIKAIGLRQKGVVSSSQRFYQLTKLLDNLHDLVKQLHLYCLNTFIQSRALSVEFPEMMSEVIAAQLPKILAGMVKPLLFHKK
Summary of the method: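 Stimulus R5020 at 1 nM final; cells HEK293T PR-UAS-bla; medium with 2% charcoal-stripped FBS; compound exposure 16 hr at 37C, 5% CO2; detection by FRET beta-lactamase substrate, 2 hr, room temperature.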

[3] = qHTS assay to identify small molecule antagonists of the TGF-beta/Smad signaling pathway - cell viability counter screen (AID 1346824); further: nearly all actives have a fitted effect of over 50% in size; further: potency means the concentration at half of the fitted maximal effect
Summary of the method: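 SBE-bla HEK 293T cells, incubated overnight, then compound plus 0.25 ng/mL TGF-beta1 (stock added) for 5 hr at 37 C. Viability was read in the same wells by CellTiter-Glo luminescence after 30 min at room temperature.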

[4] = qHTS assay to identify small molecule agonists of the TGF-beta/Smad signaling pathway - cell viability counter screen (AID 1346829); further: nearly all actives have a fitted effect of over 45% in size; further: potency means the concentration at half of the fitted maximal effect; on activity change, negative = cytotoxicity: top concentration of the series differs between compounds
Summary of the method: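 SBE-bla HEK 293T cells plated overnight, compound exposure 5 hr at 37 C. Viability read in the same wells by CellTiter-Glo luminescence after 30 min at room temperature, following the beta-lactamase read.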

[5] = target: Thyrotropin-releasing hormone receptor (Homo sapiens) (UniProt P34981); test: qHTS assay to identify small molecule antagonists of the thyrotropin-releasing hormone receptor (TRHR) signaling pathway (AID 1346877; active means well fitted inhibition curve with a large enough effect in the repeat runs, not every such curve was filed as active; further: series mostly up to about 51 µM)
Thyrotropin-releasing hormone receptor (Homo sapiens), sequence (P34981 whole entry, looked up): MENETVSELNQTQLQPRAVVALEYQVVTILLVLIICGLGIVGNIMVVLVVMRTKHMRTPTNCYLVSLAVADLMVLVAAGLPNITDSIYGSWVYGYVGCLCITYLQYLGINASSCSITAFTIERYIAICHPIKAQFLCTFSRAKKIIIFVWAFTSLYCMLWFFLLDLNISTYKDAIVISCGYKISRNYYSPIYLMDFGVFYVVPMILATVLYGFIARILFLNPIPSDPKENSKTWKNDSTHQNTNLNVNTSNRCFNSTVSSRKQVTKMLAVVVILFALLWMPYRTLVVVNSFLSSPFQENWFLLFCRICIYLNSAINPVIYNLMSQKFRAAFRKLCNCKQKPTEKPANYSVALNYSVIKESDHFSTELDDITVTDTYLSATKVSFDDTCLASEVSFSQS
Summary of the method: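 Calcium signal in dye-loaded TRHR/HEK293 cells; compounds added 5 min before TRH (1 nM final); fluorescence monitored 3 min at 1 s steps.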

[6] = target: Thyrotropin-releasing hormone receptor (Homo sapiens) (UniProt P34981); test: qHTS assay to identify small molecule agonists of the thyrotropin-releasing hormone receptor (TRHR) signaling pathway (AID 1346891; calls by dose curve; further: series mostly up to about 58 µM)
Summary of the method: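 Readout was intracellular calcium fluorescence in TRHR-Hek293 cells. Cells were incubated 18 h, dye-loaded 2 h at 37 °C, and treated with compound in agonist mode.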

[7] = Human pregnane X receptor (PXR) small molecule agonists, qHTS cell viability counter screen (AID 1346977); further: nearly all actives have a fitted effect of over 50% in size; further: potency means the concentration at half of the fitted maximal effect
Summary of the method: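 In each well, the PXR reporter HepG2 line was checked for viability: CellTiter-Fluor reagent added 23hr post-dosing, fluorescence read after 1hr incubation at 37C.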

[8] = Caspase-3/7 induction in HepG2 cells by small molecules, qHTS assay (AID 1346978); further: nearly all actives have a fitted effect of over 15% in size
Summary of the method: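 Wild-type HepG2 cells, 2,000/well, settled 5 hr at 37 C and 5% CO2, then compound-treated for 17 hr; caspase-3/7 activity read by luminescent Caspase-Glo 3/7 after 30 min at room temperature.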

[9] = Caspase-3/7 induction in CHO-K1 cells by small molecules, qHTS cell viability counter screen (AID 1346979); further: nearly all actives have a fitted effect of over 35% in size; further: potency means the concentration at half of the fitted maximal effect
Summary of the method: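 Following a 5hr settling period, CHO-K1 cells at 1,500 per well received DMSO-dissolved compounds. Cell viability was quantified 16hr later by CellTiter-Fluor fluorescence, measured after 1hr with reagent at 37C.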

[10] = Caspase-3/7 induction in CHO-K1 cells by small molecules, qHTS assay (AID 1346980); further: nearly all actives have a fitted effect of over 15% in size
Summary of the method: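 Wild-type CHO-K1 cells exposed to compounds for 17hr at 37 C, 5% CO2. Caspase-3/7 activity then measured by Caspase-Glo 3/7 luminescence after 30min at room temperature.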

[11] = Caspase-3/7 induction in HepG2 cells by small molecules, qHTS cell viability counter screen (AID 1346981); further: nearly all actives have a fitted effect of over 30% in size; further: potency means the concentration at half of the fitted maximal effect; on activity change, negative = cytotoxicity: series mostly up to about 92 µM
Summary of the method: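 After a 5-hr attachment period at 37 C and 5% CO2, wild-type HepG2 cells received compounds in DMSO. Sixteen hours later CellTiter-Fluor was dispensed and the fluorescent signal quantified after a further hour.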

[12] = target: Nuclear receptor subfamily 1 group I member 2 (Rattus norvegicus) (UniProt Q9R1A7); test: Rat pregnane X receptor (rPXR) activation by small molecules, qHTS assay (AID 1346983); details: rPXR luciferase reporter cells, One-Glo luminescence, 24 h; max activation: stronger effect = higher value; further: nearly all actives have a fitted effect of over 20% in size
Nuclear receptor subfamily 1 group I member 2 (Rattus norvegicus), sequence (Q9R1A7 whole entry, looked up): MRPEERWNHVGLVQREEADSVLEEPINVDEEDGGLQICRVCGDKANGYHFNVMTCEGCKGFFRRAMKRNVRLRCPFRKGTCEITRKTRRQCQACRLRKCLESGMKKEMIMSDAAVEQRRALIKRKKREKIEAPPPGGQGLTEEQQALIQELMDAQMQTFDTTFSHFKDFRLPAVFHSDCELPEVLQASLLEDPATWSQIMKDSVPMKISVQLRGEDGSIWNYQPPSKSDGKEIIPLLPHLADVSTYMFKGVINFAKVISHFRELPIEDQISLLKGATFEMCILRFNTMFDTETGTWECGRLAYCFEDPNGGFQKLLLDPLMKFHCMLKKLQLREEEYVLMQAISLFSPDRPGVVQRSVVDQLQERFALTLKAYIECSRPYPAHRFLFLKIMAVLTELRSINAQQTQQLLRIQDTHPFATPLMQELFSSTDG
Summary of the method: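 Cell-based rPXR activation assay: rPXR cells, 2,000 per well, rested 5hr at 37 C, then exposed to compounds in DMSO for 24 hr at 37 C. Luciferase activity read by One-Glo luminescence after 30 min at room temperature.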

[13] = target: Nuclear receptor subfamily 1 group I member 2 (Homo sapiens) (UniProt O75469); test: CYP3A4 induction through human pregnane X receptor (PXR) by small molecules, qHTS assay (AID 1346984); further: nearly all actives have a fitted effect of over 40% in size
Nuclear receptor subfamily 1 group I member 2 (Homo sapiens), sequence (O75469 whole entry, looked up): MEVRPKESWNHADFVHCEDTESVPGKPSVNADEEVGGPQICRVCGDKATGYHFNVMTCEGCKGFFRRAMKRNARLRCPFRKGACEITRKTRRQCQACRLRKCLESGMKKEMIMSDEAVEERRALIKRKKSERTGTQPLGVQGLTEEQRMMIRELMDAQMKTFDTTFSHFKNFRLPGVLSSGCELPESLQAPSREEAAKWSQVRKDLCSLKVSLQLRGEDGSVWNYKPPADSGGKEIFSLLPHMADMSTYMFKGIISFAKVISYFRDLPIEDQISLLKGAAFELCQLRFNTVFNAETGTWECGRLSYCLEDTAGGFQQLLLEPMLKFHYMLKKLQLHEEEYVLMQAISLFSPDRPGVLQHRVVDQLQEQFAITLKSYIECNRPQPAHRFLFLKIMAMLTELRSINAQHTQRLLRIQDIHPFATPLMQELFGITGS
Summary of the method: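 Cells (DPX-2; HepG2 with PXR element plus CYP3A4-promoter luciferase) settled 5hr, then were treated 24hr at 37C. A 3hr, 3uM-final Luciferin-IPA step preceded luminescence measurement with One-Glo.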

[14] = target: Nuclear receptor subfamily 1 group I member 2 (Homo sapiens) (UniProt O75469); test: Human pregnane X receptor (PXR) activation by small molecules, qHTS assay (AID 1346985); further: nearly all actives have a fitted effect of over 40% in size
Summary of the method: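 DPX-2 cells (HepG2 co-transfected with a PXR response element and a CYP3A4-promoter luciferase construct) were seeded at 2,000 per well, rested 5 hr at 37C, then exposed to DMSO-dissolved compounds for 24 hr. Activation was read as luciferase luminescence.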

[15] = target: Cytochrome P450 2D6 (Homo sapiens) (UniProt P10635); test: Cytochrome P450 Family 2 Subfamily D Member 6 (CYP2D6) small molecule antagonists: luciferase reporter qHTS assay (AID 1671196); further: nearly all actives have a fitted effect of over 50% in size; further: potency means the concentration at half of the fitted maximal effect; on activity change, negative = inhibition: series mostly up to about 120 µM
Cytochrome P450 2D6 (Homo sapiens), sequence (P10635 whole entry, looked up): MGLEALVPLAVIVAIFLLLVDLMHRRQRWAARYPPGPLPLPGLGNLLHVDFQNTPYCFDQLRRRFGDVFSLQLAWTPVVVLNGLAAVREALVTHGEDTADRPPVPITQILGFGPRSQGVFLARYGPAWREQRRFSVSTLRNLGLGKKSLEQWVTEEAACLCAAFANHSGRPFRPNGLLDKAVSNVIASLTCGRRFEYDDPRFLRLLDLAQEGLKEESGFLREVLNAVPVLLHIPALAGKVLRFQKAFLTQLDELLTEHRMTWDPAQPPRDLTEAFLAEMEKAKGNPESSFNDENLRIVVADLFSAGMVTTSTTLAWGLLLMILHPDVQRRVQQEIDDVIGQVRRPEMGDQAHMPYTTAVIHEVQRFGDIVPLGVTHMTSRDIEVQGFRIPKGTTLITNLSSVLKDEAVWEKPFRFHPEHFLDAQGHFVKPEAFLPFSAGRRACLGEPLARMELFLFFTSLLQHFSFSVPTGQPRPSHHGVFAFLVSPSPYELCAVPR
Summary of the method: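 Room-temperature luminescent CYP2D6 activity assay: compound preincubated 10 min with enzyme–substrate mix, NADPH-initiated reaction 1 h, detection reagent 20 min before reading.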

[16] = qHTS assay to identify small molecule antagonists of the progesterone receptor (PR) signaling pathway - cell viability counter screen (AID 1346798); further: nearly all actives have a fitted effect of over 50% in size; further: potency means the concentration at half of the fitted maximal effect; on activity change, negative = cytotoxicity: series mostly up to about 92 µM
Summary of the method: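 In the same plates used for the beta-lactamase readout, cell viability of compound- and R5020-treated PR-UAS-bla HEK293T cells (16 hr, 37C) was assessed by CellTiter-Glo luminescence.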

[17] = qHTS assay to identify small molecule agonists of the TGF-beta/Smad signaling pathway (AID 1346859; active means well fitted activation curve with a large enough effect in the signal ratio in the repeat runs, not every such curve was filed as active; the % refers to the signal ratio; further: series mostly up to about 77 µM)
Summary of the method: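 Screening used HEK 293T SBE-bla cells at 4,000/well. Test agents: 5 hr, 37 C. Detection: FRET substrate, 2 hr RT, then excitation 405 nm with emissions at 460 and 530 nm.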

[18] = target: Nuclear receptor subfamily 1 group I member 2 (Homo sapiens) (UniProt O75469); test: Human pregnane X receptor (PXR) small molecule agonists, qHTS assay (AID 1346982); further: nearly all actives have a fitted effect of over 35% in size; further: potency means the concentration at half of the fitted maximal effect
Summary of the method: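 Tox21 qHTS; PXR-Luc HepG2; compounds pinned from DMSO; 24 hr, 37 C; ONE-Glo luciferase detection, 30 min room temperature.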

[19] = qHTS assay to identify small molecule agonists of the progesterone receptor (PR) signaling pathway - cell viability counter screen (AID 1346799; calls by dose curve; further: nearly all actives have a fitted effect of over 45% in size; further: potency means the concentration at half of the fitted maximal effect)
Summary of the method: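 Multiplexed viability read: CellTiter-Glo luminescence, 30 min RT, following LiveBLAzer FRET measurement on PR-UAS-bla HEK293T cells exposed to compounds 16 hr.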
On the % scale 0 is the no-effect control and ±100 the full control effect.

O=C(O)Cc1sc(-c2ccccc2)nc1-c1ccc(Cl)cc1
inactive: Potency [1] | Potency [2] | Potency [3] | Potency [4] | outcome [5] | Potency [6] | Potency [7] | outcome [8] | Potency [9] | Potency [10] | Potency [11] | max activation [12] 0.948% | Potency [13] | Potency [14] | Potency [15]

CCCCC(CC)(CO)CO
inactive: Potency [1] | Potency [2] | Potency [16] | Potency [3] | Potency [4] | outcome [17] | outcome [5] | Potency [6] | Potency [7] | outcome [8] | Potency [9] | Potency [10] | Potency [11] | Potency [18] | Potency [15]

CC(C)(C)c1ccc(OCC2CO2)cc1 (stereo unspecified)
inactive: Potency [1] | Potency [2] | Potency [16] | Potency [19] | Potency [3] | Potency [4] | outcome [17] | outcome [5] | outcome [8] | Potency [10]
active: Potency [18] 35.1 µM

Cc1occc1S
inactive: Potency [1] | Potency [2] | Potency [19] | Potency [3] | Potency [4] | outcome [17] | outcome [5] | Potency [6] | Potency [7] | outcome [8] | Potency [9] | Potency [10] | Potency [11] | Potency [15]
active: Potency [18] 61.1 µM

C=Cc1c(C)c2cc3[nH]c(cc4nc(cc5nc(cc1[nH]2)C(C)=C5CCC(=O)O)C(CCC(=O)O)=C4C)c(C)c3C=C
active: Potency [1] 26.6 µM | Potency [7] 15 µM | Potency [9] 21.1 µM | Potency [11] 13.3 µM
inactive: Potency [2] | Potency [16] | Potency [19] | Potency [3] | Potency [4] | outcome [17] | outcome [5] | Potency [6] | outcome [8] | Potency [10] | max activation [12] -1.27% | Potency [13] | Potency [14]

O=C(NN1CCCC1)NS(=O)(=O)c1ccc(Cl)cc1
inactive: Potency [1] | Potency [2] | Potency [16] | Potency [19] | Potency [3] | Potency [4] | outcome [17] | outcome [5] | Potency [6] | Potency [7] | outcome [8] | Potency [9] | Potency [10] | Potency [11] | Potency [18] | Potency [15]

CCCCCCCCCCCCC(=O)O
active: Potency [19] 19.4 µM
inactive: Potency [1] | Potency [2] | Potency [3] | Potency [4] | outcome [17] | outcome [5] | Potency [6] | Potency [7] | outcome [8] | Potency [10] | Potency [11] | Potency [15]

CC(C)c1ccc2c(C(C)C)cc(C(C)C)c(S(=O)(=O)O)c2c1
inactive: Potency [1] | Potency [2] | Potency [16] | Potency [3] | Potency [4] | outcome [17] | outcome [5] | Potency [7] | outcome [8] | Potency [9] | Potency [10] | Potency [11] | Potency [15]
active: Potency [18] 25.2 µM

Oc1ccc(O)c2c(O)cccc12
inactive: Potency [1] | Potency [16] | Potency [19] | Potency [3] | Potency [4] | outcome [17] | outcome [5] | Potency [6] | Potency [7] | outcome [8] | Potency [9] | Potency [10] | Potency [18] | Potency [15]

CCC(=O)OC(C)(C)C1CC=C(C)CC1 (stereo unspecified)
inactive: Potency [1] | Potency [2] | Potency [16] | Potency [3] | Potency [4] | outcome [17] | Potency [7] | outcome [8] | Potency [9] | Potency [10] | Potency [11] | Potency [18]

Nc1cnn([C@@H]2O[C@H](CO)[C@@H](O)[C@H]2O)c(=O)n1
active: Potency [2] 19.4 µM
inactive: Potency [1] | Potency [16] | Potency [19] | Potency [3] | Potency [4] | outcome [17] | outcome [5] | Potency [6] | Potency [7] | Potency [10] | Potency [11] | Potency [18] | Potency [15]

NCCCN(CCO)CCO
inactive: Potency [1] | Potency [2] | Potency [16] | Potency [3] | Potency [4] | outcome [17] | outcome [5] | Potency [6] | Potency [7] | outcome [8] | Potency [10] | Potency [11] | Potency [18]

NC(N)=NN=C(/C=C/c1ccc([N+](=O)[O-])o1)/C=C/c1ccc([N+](=O)[O-])o1
active: Potency [1] 9.44 µM | Potency [16] 23.7 µM | Potency [19] 23.7 µM | Potency [3] 23.9 µM | Potency [4] 21.3 µM | Potency [7] 6.68 µM | Potency [9] 5.31 µM | Potency [11] 8.41 µM | Potency [18] 2.66 µM | Potency [15] 15.5 µM
inactive: outcome [17] | outcome [5] | Potency [6] | outcome [8] | max activation [12] -21.7% | Potency [13] | Potency [14]

CC(C)(C)c1cc(CCC(=O)OCC(COC(=O)CCc2cc(C(C)(C)C)c(O)c(C(C)(C)C)c2)(COC(=O)CCc2cc(C(C)(C)C)c(O)c(C(C)(C)C)c2)COC(=O)CCc2cc(C(C)(C)C)c(O)c(C(C)(C)C)c2)cc(C(C)(C)C)c1O
inactive: Potency [1] | Potency [2] | Potency [16] | Potency [19] | Potency [3] | Potency [4] | outcome [17] | outcome [5] | Potency [6] | Potency [7] | outcome [8] | Potency [9] | Potency [11] | Potency [15]

CCCCCCCCCCCCCCCCCBr
inactive: activity change, negative = cytotoxicity [1] 0.889% [at 19 µM] | activity change, negative = inhibition [2] 0.192% [at 18.9 µM] | activity change, negative = cytotoxicity [16] -0.341% [at 18.9 µM] | activity change, negative = cytotoxicity [19] 10.6% [at 19 µM] | viability change, negative = cytotoxic [3] 1.56% [at 15.8 µM] | activity change, negative = cytotoxicity [4] 0.567% [at 15.8 µM] | activation [17] 2.19% [at 15.8 µM] | activity, negative = inhibition [5] -2.78% [at 10.5 µM] | activation [6] -0.232% [at 11.8 µM] | activity change, negative = cytotoxicity [7] 1.63% [at 19 µM] | caspase activation [8] 0.0731% [at 19 µM] | activity change, negative = cytotoxicity [9] 6.07% [at 19 µM] | caspase-3/7 activation [10] -0.258% [at 19 µM] | activity change, negative = cytotoxicity [11] 2.8% [at 19 µM] | activation [18] 1.46% [at 19 µM] | activity change, negative = inhibition [15] -1.15% [at 23.6 µM]

CC(C)(Oc1ccc(Cl)cc1)C(=O)OCCCOC(=O)C(C)(C)Oc1ccc(Cl)cc1
inactive: Potency [1] | Potency [2] | Potency [16] | Potency [19] | Potency [3] | Potency [4] | outcome [17] | outcome [5] | Potency [6] | Potency [7] | Potency [9] | Potency [10] | Potency [11] | Potency [18] | Potency [15]

Source: PubChem BioAssay (Tox21)
